{"source": "the antibiotic and cytotoxicity screens of Wong et al. (2023)", "note": "The whole screen tested about 39,000 compounds, of which about 1,500 (3.8%) were called active. For the sample, actives were picked, then their nearest neighbours and some compounds at random.", "data": [{"tested_on": "HSkMC (human skeletal muscle cells)", "assay": "cytotoxicity call (relative viability < 0.9)", "conditions": "10 µM", "values": [{"smiles": "Cc1noc(C)c1S(=O)(=O)Nc1ccc2c(c1)C(=O)N([C@@H](C)CO)C[C@@H](C)[C@@H](CN(C)S(=O)(=O)c1cn(C)cn1)OCCCC[C@@H](C)O2", "cytotoxicity call": "inactive"}, {"smiles": "COc1cc(/C=C/C(=O)N2CCC=CC2=O)cc(OC)c1OCCOCCOCCOCCC(=O)OC(C)(C)C", "cytotoxicity call": "active"}, {"smiles": "Cc1ccc(S(=O)(=O)Nc2ccc3c(c2)C(=O)N([C@H](C)CO)C[C@H](C)[C@@H](CN(C)Cc2ccc(C(F)(F)F)cc2)O3)cc1", "cytotoxicity call": "inactive"}, {"smiles": "C[C@@H]1CN([C@H](C)CO)C(=O)c2cc(NC(=O)Nc3ccccc3)ccc2O[C@H]1CN(C)S(=O)(=O)c1cn(C)cn1", "cytotoxicity call": "inactive"}, {"smiles": "C[C@@H]1CN([C@@H](C)CO)C(=O)c2cc(NC(=O)Nc3ccc(C(F)(F)F)cc3)ccc2O[C@@H]1CN(C)Cc1ccc(Cl)c(Cl)c1", "cytotoxicity call": "active"}, {"smiles": "COc1ccc(S(=O)(=O)Nc2ccc3c(c2)C(=O)N([C@@H](C)CO)C[C@H](C)[C@H](CN(C)Cc2ccncc2)O3)cc1", "cytotoxicity call": "inactive"}, {"smiles": "C[C@@H]1CN([C@@H](C)CO)C(=O)Cc2cc(NS(=O)(=O)c3ccccc3)ccc2O[C@@H]1CN(C)Cc1ccncc1", "cytotoxicity call": "inactive"}, {"smiles": "C[C@H]1CN([C@@H](C)CO)C(=O)Cc2cc(NC(=O)Cc3ccccc3)ccc2O[C@H]1CN(C)C(=O)Nc1cccc2ccccc12", "cytotoxicity call": "inactive"}, {"smiles": "CCCNC(=O)Nc1ccc2c(c1)OC[C@@H](C)N(C(=O)C1CCOCC1)C[C@@H](C)[C@@H](OC)CN(C)C2=O", "cytotoxicity call": "inactive"}, {"smiles": "C=CCC[C@@H](Cc1ccc(F)cc1)C(=O)OC[C@H]1CCCN1C(=O)[C@@H](CC=C)CC(=O)N(CCO)Cc1ccccc1", "cytotoxicity call": "inactive"}, {"smiles": "NC(=O)C1CCCN1C(=O)C(Cc1c[nH]cn1)NC(=O)C1CCC(=O)N1", "note": "(stereo not given)", "cytotoxicity call": "inactive"}, {"smiles": "O=C(O)CCSC[C@@H]1O[C@H]2O[C@@H]3[C@@H](O)[C@H](O)[C@H](O[C@@H]4[C@@H](O)[C@H](O)[C@H](O[C@@H]5[C@@H](O)[C@H](O)[C@H](O[C@@H]6[C@@H](O)[C@H](O)[C@H](O[C@@H]7[C@@H](O)[C@H](O)[C@H](O[C@@H]8[C@@H](O)[C@H](O)[C@H](O[C@@H]9[C@@H](O)[C@H](O)[C@H](O[C@@H]1[C@@H](O)[C@@H]2O)O[C@H]9CSCCC(=O)O)O[C@H]8CSCCC(=O)O)O[C@H]7CSCCC(=O)O)O[C@H]6CSCCC(=O)O)O[C@H]5CSCCC(=O)O)O[C@H]4CSCCC(=O)O)O[C@H]3CSCCC(=O)O", "cytotoxicity call": "inactive"}, {"smiles": "COC1(NC(=O)C(C(=O)[O-])c2ccc(O)cc2)C(=O)N2C(C(=O)[O-])=C(CSc3nnnn3C)COC21.[Na+].[Na+]", "note": "(stereo not given)", "cytotoxicity call": "inactive"}, {"smiles": "CC(C)Cn1c(=O)n(C)c(=O)c2[nH]cnc21", "cytotoxicity call": "inactive"}, {"smiles": "CNC1CCC(c2ccc(Cl)c(Cl)c2)c2ccccc21.Cl", "note": "(stereo not given)", "cytotoxicity call": "active"}, {"smiles": "COc1cccc(CNC(=O)C[C@H]2C=C[C@H](NC(=O)C3CCOCC3)[C@@H](CO)O2)c1", "cytotoxicity call": "inactive"}, {"smiles": "CC(C)NC(=O)N(C)C[C@@H]1OCCCC[C@H](C)Oc2ccc(NC(=O)Nc3ccc(C(F)(F)F)cc3)cc2C(=O)N([C@@H](C)CO)C[C@H]1C", "cytotoxicity call": "inactive"}, {"smiles": "O=C1O[C@@H](c2ccccc2)[C@@H](c2ccccc2)N2[C@@H](c3ccccc3OCCO)[C@]3(C(=O)Nc4ccc(C#CC5=CCCCC5)cc43)[C@@H](C(=O)O)[C@H]12", "cytotoxicity call": "inactive"}, {"smiles": "C[C@H](CO)N1C[C@H](C)[C@@H](CN(C)C(=O)NC2CCCCC2)Oc2c(NC(=O)C3CC3)cccc2C1=O", "cytotoxicity call": "inactive"}, {"smiles": "NC(=O)CSc1ncn(-c2ccccc2)n1", "cytotoxicity call": "inactive"}, {"smiles": "C[C@H]1CN([C@@H](C)CO)C(=O)c2cccc(NC(=O)Nc3cccc4ccccc34)c2O[C@@H]1CN(C)S(=O)(=O)c1cccs1", "cytotoxicity call": "active"}, {"smiles": "CO[C@H]1CN(C)C(=O)c2ccc(NC(C)=O)cc2OC[C@@H](C)N(S(=O)(=O)c2cn(C)cn2)C[C@@H]1C", "cytotoxicity call": "inactive"}, {"smiles": "Cc1ccc(S(=O)(=O)Nc2ccc3c(c2)C(=O)N([C@H](C)CO)C[C@H](C)[C@H](CN(C)S(C)(=O)=O)O3)cc1", "cytotoxicity call": "inactive"}, {"smiles": "C[C@@H]1CCCCO[C@H](CN(C)Cc2ccccc2)[C@@H](C)CN([C@H](C)CO)C(=O)c2cc(NS(=O)(=O)c3ccccc3)ccc2O1", "cytotoxicity call": "inactive"}, {"smiles": "C[C@@H]1CN([C@H](C)CO)C(=O)Cc2cc(NS(=O)(=O)c3ccc(F)cc3)ccc2O[C@@H]1CN(C)Cc1ccc(Oc2ccccc2)cc1", "cytotoxicity call": "active"}, {"smiles": "O=C(C[C@@H]1C[C@@H]2c3cc(NS(=O)(=O)c4ccc(F)cc4)ccc3O[C@@H]2[C@H](CO)O1)NCc1ccc(Oc2ccccc2)cc1", "cytotoxicity call": "inactive"}, {"smiles": "COc1ccc(S(=O)(=O)Nc2ccc3c(c2)C(=O)N([C@H](C)CO)C[C@H](C)[C@H](CN(C)Cc2ccc(Oc4ccccc4)cc2)O3)cc1", "cytotoxicity call": "inactive"}, {"smiles": "CNC[C@@H]1Oc2ccc(NC(=O)Cn3cnnn3)cc2CC(=O)N([C@H](C)CO)C[C@H]1C", "cytotoxicity call": "inactive"}, {"smiles": "C=CCC[C@@H](Cc1ccc(F)cc1)C(=O)OC[C@@H](NC(=O)[C@H](CC=C)CC(=O)N(CCO)Cc1ccccc1)c1ccccc1", "cytotoxicity call": "inactive"}, {"smiles": "COCCNC(=O)C[C@@H]1CC[C@@H](NS(=O)(=O)c2ccc(C)cc2)[C@H](CO)O1", "cytotoxicity call": "inactive"}, {"smiles": "C[C@@H]1CO[C@]2(O[C@H]3C[C@H]4[C@H]5C[C@H](O[C@H]6O[C@@H](C)[C@@H](O)[C@@H](O[C@@H]7O[C@@H](C)[C@H](O)[C@@H](O)[C@H]7O)[C@@H]6O)[C@H]6C[C@@H](O)CC[C@]6(C)[C@@H]5CC[C@]4(C)[C@H]3[C@@H]2C)[C@@H](O)C1", "cytotoxicity call": "inactive"}, {"smiles": "C[C@H]1CN([C@@H](C)CO)C(=O)c2cc(NC(=O)Cc3cn(C)c4ccccc34)ccc2O[C@@H]1CN(C)C(=O)Nc1cccc2ccccc12", "cytotoxicity call": "inactive"}, {"smiles": "COc1cc2c(Oc3ccc(NC(=O)C4(C(=O)Nc5ccc(F)cc5)CC4)cc3F)ccnc2cc1OCCCN1CCOCC1", "cytotoxicity call": "active"}, {"smiles": "COc1ccc2c3c([nH]c2c1)[C@@H](CO)N(C[C@]13CCN(CC1)Cc1cc(on1)-c1ccccc1)C(=O)Nc1ccc(cc1)F", "cytotoxicity call": "active"}, {"smiles": "CC(C)n1c(C=CC(O)CC(O)CC(=O)[O-])c(-c2ccc(F)cc2)c2ccccc21.[Na+]", "note": "(stereo not given)", "cytotoxicity call": "inactive"}, {"smiles": "Nc1nc(=O)c2nc(C(=O)O)cnc2[nH]1", "cytotoxicity call": "inactive"}, {"smiles": "Cc1ccc(-n2nc(C(C)(C)C)cc2NC(=O)Nc2ccc(OCCN3CCOCC3)c3ccccc23)cc1", "cytotoxicity call": "active"}, {"smiles": "Cc1noc(C)c1S(=O)(=O)Nc1ccc2c(c1)C(=O)N([C@H](C)CO)C[C@H](C)[C@@H](CN(C)S(C)(=O)=O)OCCCC[C@H](C)O2", "cytotoxicity call": "inactive"}, {"smiles": "Cc1noc(C)c1S(=O)(=O)Nc1ccc2c(c1)C(=O)N([C@@H](C)CO)C[C@H](C)[C@@H](CN(C)S(=O)(=O)c1cn(C)cn1)O2", "cytotoxicity call": "inactive"}, {"smiles": "COc1ccc(NC(=O)N(C)C[C@H]2OCCCC[C@@H](C)Oc3ccc(NC(=O)Nc4ccc5c(c4)OCO5)cc3C(=O)N([C@@H](C)CO)C[C@H]2C)cc1", "cytotoxicity call": "inactive"}, {"smiles": "C[C@@H]1CN([C@H](C)CO)C(=O)Cc2cc(NC(=O)Nc3ccc(C(F)(F)F)cc3)ccc2O[C@@H]1CN(C)CC1CCCCC1", "cytotoxicity call": "active"}, {"smiles": "C[C@H](CO)N1C[C@H](C)[C@@H](CN(C)S(=O)(=O)c2ccc(F)cc2)Oc2c(NC(=O)Nc3ccc(C(F)(F)F)cc3)cccc2C1=O", "cytotoxicity call": "inactive"}, {"smiles": "Cc1noc(C)c1S(=O)(=O)Nc1ccc2c(c1)CC(=O)N([C@H](C)CO)C[C@H](C)[C@H](CN(C)Cc1ccc3c(c1)OCO3)O2", "cytotoxicity call": "inactive"}, {"smiles": "C[C@H](CO)N1C[C@H](C)[C@@H](CN(C)C(=O)CCCN(C)C)OCCCC[C@H](C)Oc2ccc(NC(=O)Nc3ccc(C(F)(F)F)cc3)cc2C1=O", "cytotoxicity call": "inactive"}, {"smiles": "C[C@H](CO)N1C[C@H](C)[C@@H](CN(C)C(=O)Nc2ccc(F)cc2)Oc2c(NC(=O)Nc3cccc4ccccc34)cccc2C1=O", "cytotoxicity call": "inactive"}, {"smiles": "C[C@@H]1CN([C@H](C)CO)C(=O)c2cc(NC(=O)NC3CCCCC3)ccc2O[C@@H](C)CCCCO[C@@H]1CN(C)CC1CCCCC1", "cytotoxicity call": "inactive"}, {"smiles": "C[C@@H]1CN([C@@H](C)CO)C(=O)c2cc(NS(=O)(=O)c3cn(C)cn3)ccc2O[C@@H](C)CCCCO[C@@H]1CN(C)C(=O)Nc1cccc2ccccc12", "cytotoxicity call": "active"}, {"smiles": "C[C@@H]1CCCCO[C@@H](CN(C)CC2CC2)[C@H](C)CN([C@@H](C)CO)C(=O)c2cc(NC(=O)Nc3ccc(C(F)(F)F)cc3)ccc2O1", "cytotoxicity call": "inactive"}, {"smiles": "CO[C@@H]1CN(C)C(=O)c2ccc(NS(=O)(=O)CC(F)(F)F)cc2OC[C@@H](C)N(Cc2nccs2)C[C@@H]1C", "cytotoxicity call": "inactive"}, {"smiles": "Cc1ccc(S(=O)(=O)Nc2ccc3c(c2)C(=O)N([C@@H](C)CO)C[C@@H](C)[C@@H](CN(C)C(=O)Nc2ccc(C(F)(F)F)cc2)O3)cc1", "cytotoxicity call": "inactive"}, {"smiles": "C[C@@H]1CN([C@H](C)CO)C(=O)c2c(c3ccccc3n2C)-c2ccccc2CO[C@H]1CN(C)C(=O)c1cc(Cl)cc(Cl)c1", "cytotoxicity call": "active"}, {"smiles": "Cn1cnc(S(=O)(=O)N2C[C@H](O)COC[C@@H]3O[C@H](CC(=O)NCc4cc(F)cc(F)c4)CC[C@H]32)c1", "cytotoxicity call": "inactive"}, {"smiles": "C[C@@H]1CCCCO[C@@H](CN(C)Cc2ccc(Cl)c(Cl)c2)[C@H](C)CN([C@H](C)CO)C(=O)c2cc(NS(=O)(=O)c3ccc(Cl)cc3)ccc2O1", "cytotoxicity call": "active"}, {"smiles": "CC(C)=CCCC(C)=CCO", "cytotoxicity call": "inactive"}, {"smiles": "COc1ccc(NC(=O)N(C)C[C@H]2OCCCC[C@@H](C)Oc3ccc(NC(=O)Nc4cccc5ccccc45)cc3C(=O)N([C@H](C)CO)C[C@@H]2C)cc1", "cytotoxicity call": "inactive"}, {"smiles": "NCc1nncn1-c1ccc(F)cc1", "cytotoxicity call": "inactive"}, {"smiles": "Cc1ccc(S(=O)(=O)Nc2cccc3c2O[C@H](CN(C)CC2CC2)[C@H](C)CN([C@@H](C)CO)C3=O)cc1", "cytotoxicity call": "inactive"}, {"smiles": "C[C@@H]1CN([C@@H](C)CO)C(=O)c2cc(NC(=O)NC3CCCCC3)ccc2O[C@@H](C)CCCCO[C@H]1CN(C)Cc1ccc(C(F)(F)F)cc1", "cytotoxicity call": "inactive"}, {"smiles": "COc1cccc(S(=O)(=O)N2C[C@H](O)COC[C@@H]3O[C@H](CC(=O)N4CCOCC4)CC[C@H]32)c1", "cytotoxicity call": "inactive"}, {"smiles": "C[C@H](CO)N1C[C@H](C)[C@H](CN(C)C(=O)Nc2cccc3ccccc23)Oc2ccc(NC(=O)Nc3ccc4c(c3)OCO4)cc2CC1=O", "cytotoxicity call": "inactive"}, {"smiles": "Cn1cnc(CCNC(=O)C[C@H]2CC[C@@H]3[C@H](COC[C@H](O)CN3C(=O)Nc3ccc(Cl)cc3)O2)c1", "cytotoxicity call": "inactive"}, {"smiles": "COc1ccc(NC(=O)N(C)C[C@@H]2Oc3c(NC(=O)C4CCOCC4)cccc3C(=O)N([C@@H](C)CO)C[C@@H]2C)cc1", "cytotoxicity call": "inactive"}, {"smiles": "C[C@@H]1CN([C@H](C)CO)C(=O)c2cc(NC(=O)C3CCCCC3)ccc2O[C@@H](C)CCCCO[C@@H]1CN(C)C(=O)c1ccccc1", "cytotoxicity call": "inactive"}, {"smiles": "C#CC1(OC(C)=O)CCC2C3CCC4=CC(OC(C)=O)CCC4C3CCC21C", "note": "(stereo not given)", "cytotoxicity call": "inactive"}, {"smiles": "COc1cccc(S(=O)(=O)N[C@@H]2C=C[C@@H](CC(=O)NC3CCC3)O[C@H]2CO)c1", "cytotoxicity call": "inactive"}]}]}
